Unmarked numbers belong to inactive results. Results filed as inconclusive are left out. Active and inactive are the calls of the source. Unless noted, calls come from the whole dose curve; as a rule, active = well fitted curve in the direction sought with a large enough effect; inconclusive = small, poorly fitted or top-dose-only effect, or another doubt; inactive = no such curve, though single readings can be large; an effect the other way counts as inactive or inconclusive.
tested on: not listed separately; assay: qHTS Validation Assay to Find Inhibitors of Chronic Active B-Cell Receptor Signaling (AID 485345; active = well fitted curve in the direction sought with a large enough effect in the main read-out, with a control signal flat, not every such curve was filed as active;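 note: 0% = untreated basal cells and 100% = 10 µM MG-132 proteasome inhibitor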); settings: ABC-DLBCL cells, chronic BCR signaling reporter, CBG luciferase; series mostly up to 46.1 µM; activity change: at the top concentration
Procedure, shortened: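 Read-out: ratio of filter-corrected green (IkappaBalpha fusion) to red (native) luciferase signal in doxycycline-induced TMD8 cells after 4 h at 37C. Titration spanned 46 uM–3 nM; Data were normalised to basal cells and 10 uM MG-132 wells.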

SMILES | activity change
CC(=O)SCC[N+](C)(C)C | -3.13%
O=C(O)c1cc(=O)c2ccccc2[nH]1 | -6.43%
NCCCCCCCCCCN | -7.17%
CN1[C@@H](CC(=O)c2ccccc2)CCC[C@H]1C[C@H](O)c1ccccc1 | -4.8%
C[C@@H](CN1CCC(Cc2ccccc2)CC1)[C@@H](O)c1ccc(O)cc1 | 0.888%
Cc1ccc(C(=O)O[C@H](C(=O)O)[C@@H](OC(=O)c2ccc(C)cc2)C(=O)O)cc1 (tested in a mixture with another compound) | 2.25%
NCCCCC(=O)O | 0.687%
NC(=O)C(=O)O | -8.61%
O=C(O)CC1CCCc2ccccc2C1O (stereo unspecified) | -6.44%
CC1CN(S(=O)(=O)c2cccc3cnccc23)CCN1 (stereo unspecified) | -9.62%
CCCCCCCCCCCCCCCC(=O)NCC(COP(=O)([O-])OCC[N+](C)(C)C)OCC (stereo unspecified) | 16.5%
N=C(N)SCCc1ccc(CCSC(=N)N)cc1 | -20%
CC1(C)CCC=[N+]1[O-] | -1.65%
CN1CCC[C@H]1c1cccnc1 | 0.261%
O=C(O)CNC(=O)C(CS)Cc1ccccc1 (stereo unspecified) | -3.96%
C=CC(N)CCC(=O)O (stereo unspecified) | -5.33%
COc1cc2c(CCNC(C)=O)c[nH]c2cc1Cl | -4.27%
COc1cc(C(O)CO)ccc1OS(=O)(=O)O (stereo unspecified) | -12.9%
c1ccc(-c2ccccn2)nc1 | -5.55%
NO | -6.77%
O=C(O)c1cc(=O)c2c(Cl)cc(Cl)cc2[nH]1 | -0.458%
NCCSSCCN | -1.63%
O=c1[nH]c2cc([N+](=O)[O-])c([N+](=O)[O-])cc2[nH]c1=O | -5.35%
CN1C2CCC1CC(OC(=O)C(O)c1ccccc1)C2 (stereo unspecified) | -10.5%
O=C(O)[C@@H]1C[C@@H](C(=O)O)N1 | -4.54%

target: Beta-2 adrenergic receptor (Homo sapiens) (UniProt P07550); assay: qHTS validation assay of beta-arrestin-biased ligands of beta2-adrenergic receptor (AID 485366); settings: cell-based beta-arrestin recruitment to ADRB2, qHTS; series mostly up to 46.1 µM; activation: at the top concentration; note: 0% is about no effect
Procedure, shortened: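 qHTS, Tango cells, 1500 cells/well, DMEM + 1% FBS. Cpd 18 hr at 37 degrees C. Luciferin/ATP/CoA detection mix, 15 min RT, luminescence read. %Activity from corrected signal; CRC fit, curve class.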

Sequence of Beta-2 adrenergic receptor (Homo sapiens) (P07550 whole entry, looked up): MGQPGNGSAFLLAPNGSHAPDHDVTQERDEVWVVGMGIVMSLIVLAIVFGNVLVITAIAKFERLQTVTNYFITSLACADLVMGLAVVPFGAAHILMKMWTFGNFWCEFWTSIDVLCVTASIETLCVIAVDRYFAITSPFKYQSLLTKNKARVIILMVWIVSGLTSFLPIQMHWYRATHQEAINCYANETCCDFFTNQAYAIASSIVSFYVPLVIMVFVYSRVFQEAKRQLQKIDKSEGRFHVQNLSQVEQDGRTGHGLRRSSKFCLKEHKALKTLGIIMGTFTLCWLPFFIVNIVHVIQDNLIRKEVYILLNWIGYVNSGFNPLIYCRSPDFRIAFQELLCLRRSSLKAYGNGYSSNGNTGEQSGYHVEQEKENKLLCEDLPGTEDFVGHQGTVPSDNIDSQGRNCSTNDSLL

SMILES | activation
O=C(O)c1cc(=O)c2ccccc2[nH]1 | 0.0867%
NCCCCCCCCCCN | -0.0234%
Cc1ccc(C(=O)O[C@H](C(=O)O)[C@@H](OC(=O)c2ccc(C)cc2)C(=O)O)cc1 (tested in a mixture with another compound) | -0.424%
OCC1O[C@H](O)C(Cl)C(O)C1O (stereo partly specified) | -0.102%
NCCCCC(=O)O | -0.973%
NC(=O)C(=O)O | 1.01%
O=C(O)CC1CCCc2ccccc2C1O (stereo unspecified) | -0.478%
CC(=O)N[C@H](C(=O)O)C(C)(C)SN=O | 0.29%
CC1CN(S(=O)(=O)c2cccc3cnccc23)CCN1 (stereo unspecified) | -0.593%
CCCCCCCCCCCCCCCC(=O)NCC(COP(=O)([O-])OCC[N+](C)(C)C)OCC (stereo unspecified) | -0.0145%
CC1(C)CCC=[N+]1[O-] | 0.887%
CN1CCC[C@H]1c1cccnc1 | 0.0699%
O=C(O)CNC(=O)C(CS)Cc1ccccc1 (stereo unspecified) | 3.31%
C=CC(N)CCC(=O)O (stereo unspecified) | 0.0885%
COc1cc(C(O)CO)ccc1OS(=O)(=O)O (stereo unspecified) | -0.367%
c1ccc(-c2ccccn2)nc1 | 0.582%
NO | 1.68%
O=C(O)c1cc(=O)c2c(Cl)cc(Cl)cc2[nH]1 | -0.53%
O=c1[nH]c2cc([N+](=O)[O-])c([N+](=O)[O-])cc2[nH]c1=O | 7.3%
Cn1c(=O)c2[nH]c(-c3ccccc3)nc2n(C)c1=O | -0.152%

target: ATP-dependent 6-phosphofructokinase (Trypanosoma brucei brucei) (UniProt O15648); assay: qHTS Validation Assay to Find Inhibitors of T. brucei phosphofructokinase (AID 485368); settings: T. brucei PFK enzyme assay, qHTS 7-point titration; series mostly up to 57.5 µM; activity change, negative = inhibition: at the top concentration; outcome: at the top concentration
Procedure, shortened: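 Luminescent ADP detection measures PFK turnover of fructose-6-phosphate (0.5 mM) with ATP (0.1 mM) at pH 8.0. Reaction runs 45 min at room temperature with 1.25 nM enzyme; inhibitors tested as titrations up to 57 uM.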

Sequence of ATP-dependent 6-phosphofructokinase (Trypanosoma brucei brucei) (O15648 whole entry, looked up): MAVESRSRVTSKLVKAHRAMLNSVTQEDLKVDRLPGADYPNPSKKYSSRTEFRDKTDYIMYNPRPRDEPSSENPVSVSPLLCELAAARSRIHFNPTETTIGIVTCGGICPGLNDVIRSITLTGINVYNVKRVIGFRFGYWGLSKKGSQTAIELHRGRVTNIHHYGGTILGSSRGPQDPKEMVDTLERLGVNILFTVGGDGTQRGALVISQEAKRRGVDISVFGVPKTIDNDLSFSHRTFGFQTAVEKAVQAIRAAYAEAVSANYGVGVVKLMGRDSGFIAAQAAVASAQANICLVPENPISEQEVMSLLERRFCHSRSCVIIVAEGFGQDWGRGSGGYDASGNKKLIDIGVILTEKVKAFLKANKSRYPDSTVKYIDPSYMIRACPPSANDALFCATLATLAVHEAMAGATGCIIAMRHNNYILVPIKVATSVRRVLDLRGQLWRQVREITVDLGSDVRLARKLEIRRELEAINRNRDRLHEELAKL

SMILES | outcome
CC(=O)SCC[N+](C)(C)C | inactive
C[C@@H](CN1CCC(Cc2ccccc2)CC1)[C@@H](O)c1ccc(O)cc1 | inactive
Cc1ccc(C(=O)O[C@H](C(=O)O)[C@@H](OC(=O)c2ccc(C)cc2)C(=O)O)cc1 (tested in a mixture with another compound) | inactive
NC(=O)C(=O)O | inactive
O=C(O)CC1CCCc2ccccc2C1O (stereo unspecified) | inactive
S=C(S)OC1CC2CC1C1CCCC21 (stereo unspecified) | inactive
CC1CN(S(=O)(=O)c2cccc3cnccc23)CCN1 (stereo unspecified) | inactive
N=C(N)SCCc1ccc(CCSC(=N)N)cc1 | inactive
CN1CCC[C@H]1c1cccnc1 | inactive
O=C(O)CNC(=O)C(CS)Cc1ccccc1 (stereo unspecified) | inactive
O=C(O)c1cc(=O)c2c(Cl)cc(Cl)cc2[nH]1 | inactive
NCCSSCCN | inactive
O=c1[nH]c2cc([N+](=O)[O-])c([N+](=O)[O-])cc2[nH]c1=O | inactive
CN1C2CCC1CC(OC(=O)C(O)c1ccccc1)C2 (stereo unspecified) | inactive
Cn1c(=O)c2[nH]c(-c3ccccc3)nc2n(C)c1=O | inactive

tested on: not listed separately; assay: Quantitative high throughput screen for delayed death inhibitors of the malarial parasite plastid, 96 hour incubation (AID 488745); settings: Plasmodium falciparum growth; series mostly up to 28.7 µM; activity change, negative = inhibition: at the top concentration;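 note: luciferase-expressing P. falciparum in erythrocytes at 2% hematocrit and 0.1% parasitemia; % is set by controls: 0 for no effect and ±100 for the full control effect; nearly all actives have a fitted effect of over 70% in size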
Procedure, shortened: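 Readout is firefly luciferase luminescence from an integrated reporter in P. falciparum; lower signal marks inhibited growth. Cultures at 2% hematocrit and 0.1% parasitemia were treated with compound across two generations (96 h, 37 C, 5% CO2).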

SMILES | activity change, negative = inhibition
CC(=O)SCC[N+](C)(C)C | -12.4%
O=C(O)c1cc(=O)c2ccccc2[nH]1 | -12%
NCCCCCCCCCCN | 7.29%
CN1[C@@H](CC(=O)c2ccccc2)CCC[C@H]1C[C@H](O)c1ccccc1 | -2.86%
C[C@@H](CN1CCC(Cc2ccccc2)CC1)[C@@H](O)c1ccc(O)cc1 | 4.57%
Cc1ccc(C(=O)O[C@H](C(=O)O)[C@@H](OC(=O)c2ccc(C)cc2)C(=O)O)cc1 (tested in a mixture with another compound) | 5.79%
OCC1O[C@H](O)C(Cl)C(O)C1O (stereo partly specified) | 23.8%
CN[C@H](CC(C)C)C(=O)N[C@H]1C(=O)N[C@@H](CC(N)=O)C(=O)N[C@H]2C(=O)N[C@H]3C(=O)N[C@H](C(=O)N[C@H](C(=O)O)c4cc(O)cc(O)c4-c4cc3ccc4O)[C@H](O)c3ccc(c(Cl)c3)Oc3cc2cc(c3O[C@@H]2O[C@H](CO)[C@@H](O)[C@H](O)[C@H]2O[C@H]2C[C@](C)(N)[C@H](O)[C@H](C)O2)Oc2ccc(cc2Cl)[C@H]1O | -2.78%
NCCCCC(=O)O | -3.07%
NC(=O)C(=O)O | -0.67%
O=C(O)CC1CCCc2ccccc2C1O (stereo unspecified) | 21.3%
S=C(S)OC1CC2CC1C1CCCC21 (stereo unspecified) | -2.89%
C=C/C(C)=C/[C@@]1(C)SC(=O)C(C)=C1O | -5.48%
CC(=O)N[C@H](C(=O)O)C(C)(C)SN=O | 20.6%
CC1CN(S(=O)(=O)c2cccc3cnccc23)CCN1 (stereo unspecified) | -13.1%
CO/N=C(\C(=O)N[C@@H]1C(=O)N2C(C(=O)O)=C(COC(C)=O)CS[C@H]12)c1csc(N)n1 (stereo in doubt) | -0.0517%

SMILES | activity change, negative = inhibition
CCCCCCCCCCCCCCCC(=O)NCC(COP(=O)([O-])OCC[N+](C)(C)C)OCC (stereo unspecified) | 1.64%
N=C(N)SCCc1ccc(CCSC(=N)N)cc1 | 8.55%
CC1(C)CCC=[N+]1[O-] | 0.36%
CN1CCC[C@H]1c1cccnc1 | -2.36%
O=C(O)CNC(=O)C(CS)Cc1ccccc1 (stereo unspecified) | 2.62%
C=CC(N)CCC(=O)O (stereo unspecified) | 2.07%
COc1cc2c(CCNC(C)=O)c[nH]c2cc1Cl | 8.81%
COc1cc(C(O)CO)ccc1OS(=O)(=O)O (stereo unspecified) | -22.1%
c1ccc(-c2ccccn2)nc1 | 1.89%
O=C(O)c1cc(=O)c2c(Cl)cc(Cl)cc2[nH]1 | -11.9%
NCCSSCCN | -6.06%
O=c1[nH]c2cc([N+](=O)[O-])c([N+](=O)[O-])cc2[nH]c1=O | -10.2%
CN1C2CCC1CC(OC(=O)C(O)c1ccccc1)C2 (stereo unspecified) | -0.607%
O=C(O)[C@@H]1C[C@@H](C(=O)O)N1 | -0.413%
Cn1c(=O)c2[nH]c(-c3ccccc3)nc2n(C)c1=O | 10.2%
